We go through 17 compounds from PMC5540273 (PLoS ONE, 2017).

“And” between values parts separate entries of the source, which are not always exact repeats. Identical values can stand only once. Like-named read-outs stand apart in the source and are kept apart here.

Test systems include ANKK1; AURKA; AURKB; AURKC; AXL; BLK.
What all share (conditions): n = 1
For another assay, the system named is T1, ARK5.
T1 construct: gene NUAK1

The next assay concerns T2, ASK1.
T2 construct: gene MAP3K5

A further assay relates to T3, ASK2.
T3 construct: gene MAP3K6

For a further assay, the system named is T4, BIKE.
T4 construct: gene BMP2K

Setting [1] is: concentration: 1 μM, replicates: in singlicate.
Where [2] appears, read: concentration: 1 μM,replicates: in singlicate, 1 µM.
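Also: KINOMEscan kinase panel screen.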

Consider `Cc1c(O)cccc1Nc1ccnc2ccc(C(F)(F)F)cc12.Cl` [GW466413], for which the “%Inh” value in the assay with ANKK1 (setting [1]) is 0%; in the assay on ARK5 (setting [1]), 10%; in the assay on ASK1 (setting [1]), 0%; with ASK2 (setting [1]) it was 0%; in the assay with AURKA (setting [1]), 0%; in the assay on AURKB (setting [1]) it was 34%. Also, the “%Inh” value in the assay with AURKC (setting [1]) turned out to be 0%; in the assay with AXL (setting [1]) it was 1%; with BIKE (setting [1]) it was 4%; in the assay on BLK (setting [1]), 66%.
Consider `Nc1nc(-c2nccs2)c(-c2ccnc3ccccc23)s1` [GW693542], for which the “%Inh” value with ANKK1 (setting [1]) was determined as 6%; in the assay on ARK5 (setting [1]), 0%; with ASK1 (setting [1]) it was 5%; in the assay with ASK2 (setting [1]) it was 0%; in the assay with AURKA (setting [1]), 0%; with AURKB (setting [1]), 0%. The “%Inh” value in the assay with AURKC (setting [1]) turned out to be 0%; in the assay with AXL (setting [1]), 42%; with BIKE (setting [1]), 4%; in the assay on BLK (setting [1]) it was 42%.
In the case of `Clc1cc(Cl)cc(Nc2ccnc(Nc3cc(Cl)cc(Cl)c3)n2)c1` [GSK175726], the “%Inh” value with ANKK1 (setting [1]) worked out at 18%; in the assay with ARK5 (setting [1]), 8%; in the assay on ASK1 (setting [1]), 4%; with ASK2 (setting [1]), 3%; with AURKA (setting [1]) it was 90%; with AURKB (setting [1]) it was 0%. Besides, the “%Inh” value is recorded as 13% with AURKC (setting [1]), 2% with AXL (setting [1]), 8% in the assay on BIKE (setting [1]) and 6% in the assay on BLK (setting [1]).
Take `O=C(Nc1n[nH]c2nc(-c3nccs3)c(Br)cc12)C1CC1` [SB-742251]: the “%Inh” value with ANKK1 (setting [1]) was 0%; with ARK5 (setting [1]) it was 0%; in the assay on ASK1 (setting [1]) it was 4%; in the assay on ASK2 (setting [1]) it was 21%; in the assay on AURKA (setting [1]) it was 0%; in the assay with AURKB (setting [1]), 31%. Further, the “%Inh” value is recorded as 13% in the assay on AURKC (setting [1]), 15% in the assay on AXL (setting [1]), 36% in the assay with BIKE (setting [1]) and 0% with BLK (setting [1]).
With `Cn1ccc2ncnc(Oc3ccc(NC(=O)Nc4ccccc4)cc3)c21`, the “%Inh” value in the assay on ANKK1 (setting [1]) is 0%; in the assay on ARK5 (setting [1]), 4%; with ASK1 (setting [1]), 16%; with ASK2 (setting [1]), 0%; in the assay on AURKA (setting [1]) it was 15%; in the assay on AURKB (setting [1]), 93.7%. Also, the “%Inh” value was determined as 84% in the assay with AURKC (setting [1]), 0% in the assay on AXL (setting [1]), 0% with BIKE (setting [1]) and 2% in the assay on BLK (setting [1]).
As to `Cc1nnc(-c2ccc3occ(-c4ccc(S(C)=O)cc4)c3c2)[nH]1` (centres unmarked), the “%Inh” value with ANKK1 (setting [1]) was found to be 28%; in the assay on ARK5 (setting [1]) it was 6%; in the assay on ASK1 (setting [1]), 0%; in the assay with ASK2 (setting [1]), 3%; in the assay with AURKA (setting [1]), 25%; in the assay with AURKB (setting [1]), 49%. The “%Inh” value came out at 0% with AURKC (setting [1]), 24% in the assay with AXL (setting [1]), 0% with BIKE (setting [1]) and 0% in the assay on BLK (setting [1]).
Regarding `O=C(Nc1n[nH]c2nc(-c3nccs3)c(Br)cc12)C1CCCC1` [SB-742609], the “%Inh” value is 0% in the assay on ANKK1 (setting [1]); 0% in the assay on ARK5 (setting [1]); 0% in the assay with ASK1 (setting [1]); 13% in the assay with ASK2 (setting [1]); 0% in the assay on AURKA (setting [1]); 13% in the assay with AURKB (setting [1]). Further, the “%Inh” value in the assay on AURKC (setting [1]) is recorded as 11%; with AXL (setting [1]) it was 0%; with BIKE (setting [1]), 0%; in the assay with BLK (setting [1]), 31%.
As to `C[C@@H]1CCCCN1c1cc(-c2ccc3c(N)n[nH]c3c2)nc(N)n1` [GSK2258759], the “%Inh” value with ANKK1 (setting [1]) is reported as 17%; in the assay with ARK5 (setting [1]), 0%; in the assay on ASK1 (setting [1]), 0%; in the assay with ASK2 (setting [1]), 0%; in the assay on AURKA (setting [1]), 82%; with AURKB (setting [1]), 0%. In addition, the “%Inh” value with AURKC (setting [1]) amounted to 14%; in the assay with AXL (setting [1]) it was 0%; in the assay on BIKE (setting [1]) it was 26%; in the assay on BLK (setting [1]), 0%.
Turning to `Cc1cccc(-c2cc(Nc3ccncc3)c3ccccc3n2)n1` [GSK223675], the “%Inh” value in the assay on ANKK1 (setting [1]) amounted to 6%; in the assay with ARK5 (setting [1]), 8%; with ASK1 (setting [1]) it was 11%; in the assay with ASK2 (setting [1]) it was 9%; in the assay with AURKA (setting [1]) it was 9%; with AURKB (setting [1]) it was 0%. The “%Inh” value in the assay with AURKC (setting [1]) came to 1%; in the assay with AXL (setting [1]), 0%; in the assay with BIKE (setting [1]), 9%; in the assay on BLK (setting [1]), 11%.
`COc1ccc(Nc2nccc(-c3cccc(NC(=O)c4cc5cc(F)ccc5[nH]4)c3)n2)cc1` [GSK1229782]: the “%Inh” value with ANKK1 (setting [1]) is 0%; in the assay with ARK5 (setting [1]), 28%; in the assay on ASK1 (setting [1]), 0%; in the assay on ASK2 (setting [1]), 0%; in the assay with AURKA (setting [1]) it was 16%; in the assay on AURKB (setting [1]), 0%. In addition, the “%Inh” value turned out to be 66% in the assay on AURKC (setting [1]), 9% with AXL (setting [1]), 57% in the assay with BIKE (setting [1]) and 41% in the assay with BLK (setting [1]).
Regarding `COc1ccccc1-c1ccc2c(NC(=O)C3CC3)n[nH]c2n1` [SB-711239], the “%Inh” value with ANKK1 (setting [1]) amounted to 9%; with ARK5 (setting [1]), 0%; with ASK1 (setting [1]) it was 11%; in the assay with ASK2 (setting [1]), 17%; in the assay with AURKA (setting [1]), 0%; in the assay on AURKB (setting [1]), 0%. Besides, the “%Inh” value in the assay with AURKC (setting [1]) stood at 0%; with AXL (setting [1]), 12%; in the assay with BIKE (setting [1]), 0%; with BLK (setting [1]), 6%.
Turning to `Cc1cc(-c2ccc3c(c2)CC[C@@H](N[C@@H](C)c2ccccc2)C3)cnc1N.Cl` [GW412617], the “%Inh” value is given as 69% with ANKK1 (setting [1]); 13% in the assay on ARK5 (setting [1]); 33% with ASK1 (setting [1]); 0% with ASK2 (setting [1]); 0% in the assay on AURKA (setting [1]); 35% with AURKB (setting [1]). For the same compound, the “%Inh” value is on record as 26% in the assay with AURKC (setting [1]), 33% in the assay on AXL (setting [1]), 40% with BIKE (setting [1]) and 13% with BLK (setting [1]).
For the compound `Cc1c(Cn2ccn3c(=O)cc(N4CCOCC4)nc23)cccc1C(F)(F)F` [GSK2289044], the “%Inh” value was found to be 6% with ANKK1 (setting [1]); 9% in the assay with ARK5 (setting [1]); 4% with ASK1 (setting [1]); 7% in the assay on ASK2 (setting [1]); 7% in the assay with AURKA (setting [1]); 0% in the assay with AURKB (setting [1]). In addition, the “%Inh” value is recorded as 3% in the assay with AURKC (setting [1]), 7% with AXL (setting [1]), 0% in the assay with BIKE (setting [1]) and 0% in the assay on BLK (setting [1]).
For the compound `CSc1nn2c(=O)cc(N3CCOCC3)nc2n1Cc1cccc(C(F)(F)F)c1C` [GSK2363608], the “%Inh” value was 0% and 10% with ANKK1 (setting [2]); 13% and 8% in the assay with ARK5 (setting [2]); 14% and 0% in the assay on ASK1 (setting [2]); 86% and 7% in the assay on ASK2 (setting [2]); 0% and 1% with AURKA (setting [2]); 0% and 29% in the assay on AURKB (setting [2]). Moreover, the “%Inh” value was 24% and 0% with AURKC (setting [2]); 3% and 4% in the assay on AXL (setting [2]); 20% and 0% in the assay with BIKE (setting [2]); 8% and 9% in the assay with BLK (setting [2]).
Turning to `Fc1cc(Cl)ccc1Nc1ccnc2cc(-c3ccc(CN4CCCCC4)o3)ccc12` [GW560116], the “%Inh” value with ANKK1 (setting [1]) came out at 0%; with ARK5 (setting [1]) it was 0%; in the assay with ASK1 (setting [1]), 0%; in the assay on ASK2 (setting [1]) it was 0%; in the assay on AURKA (setting [1]), 95.7%; with AURKB (setting [1]), 0%. Besides, the “%Inh” value with AURKC (setting [1]) worked out at 0%; with AXL (setting [1]), 0%; in the assay on BIKE (setting [1]) it was 0%; in the assay on BLK (setting [1]) it was 55%.
Consider `COc1cc2nccc(Nc3ccc(NC(=O)c4ccc(C)cc4)c(O)c3)c2cc1OC.Cl` [GW440132], for which the “%Inh” value is 0% in the assay with ANKK1 (setting [1]); 0% in the assay on ARK5 (setting [1]); 0% with ASK1 (setting [1]); 0% in the assay with ASK2 (setting [1]); 7% in the assay on AURKA (setting [1]); 50% with AURKB (setting [1]). The “%Inh” value with AURKC (setting [1]) amounted to 57%; in the assay on AXL (setting [1]) it was 0%; in the assay on BIKE (setting [1]), 7%; in the assay with BLK (setting [1]), 95.5%.
In the case of `Cc1cccc(-c2nc(Nc3cccc(C(N)=O)c3)c3ccccc3n2)n1` [GW876019], the “%Inh” value with ANKK1 (setting [1]) is 0%; in the assay on ARK5 (setting [1]), 6%; in the assay with ASK1 (setting [1]), 17%; in the assay on ASK2 (setting [1]) it was 0%; with AURKA (setting [1]), 0%; in the assay with AURKB (setting [1]), 30%. Besides, the “%Inh” value came out at 12% in the assay on AURKC (setting [1]), 0% with AXL (setting [1]), 11% with BIKE (setting [1]) and 21% in the assay with BLK (setting [1]).
